The source made the active and inactive calls. Rule for the calls: active = hit-call score of the fitted dose curve at least 0.9, where 1 is the maximum; inactive = score below 0.9.
Key:
Conditions in all cases: mRNA level, 48 h; actives raise or lower the signal
[1] = read-out: Alkaline Phosphatase, Placental (ALPP) gene, ALPP (gene 250); assay: LTEA_HepaRG_ALPP: Life Technologies and Expression Analysis (LTEA) Assay for Alkaline Phosphatase, Placental (ALPP) gene using HepaRG (AID 2283468)
Method in brief: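 ALPP transcript level, measured by qRT-PCR and normalized to three housekeeping genes (ACTB, GAPDH, POLR2A), after 48 h dosing of differentiated HepaRG in serum-free induction medium. Top concentration 100 uM with half-log dilutions (8 points, 0.5% DMSO, duplicates); bidirectional fitting relative to DMSO.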

[2] = read-out: Bcl-2 (BAD) gene, BAD (gene 572); assay: LTEA_HepaRG_BAD: Life Technologies and Expression Analysis (LTEA) Assay for Bcl-2 (BAD) gene using HepaRG (AID 2283469)
Method in brief: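 Differentiated human HepaRG cells in serum-free induction medium were exposed in duplicate for 48 h to eight concentrations (top 100 uM, half-log steps, 0.5% DMSO). BAD mRNA was quantified by qRT-PCR normalised to ACTB, GAPDH and POLR2A, with bidirectional fitting versus DMSO.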

[3] = read-out: Bcl-2 (BAX) gene, BAX (gene 581); assay: LTEA_HepaRG_BAX: Life Technologies and Expression Analysis (LTEA) Assay for Bcl-2 (BAX) gene using HepaRG (AID 2283470)
Method in brief: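 HepaRG (human liver), 48 h exposure, duplicate wells. 8-pt curve, half-log from 100 uM, 0.5% DMSO. BAX transcript by TaqMan qRT-PCR; ACTB/GAPDH/POLR2A normalization; gain or loss vs DMSO baseline.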

[4] = read-out: Alpha-fetoprotein (AFP) gene, AFP (gene 174); assay: LTEA_HepaRG_AFP: Life Technologies and Expression Analysis (LTEA) Assay for Alpha-fetoprotein (AFP) gene using HepaRG (AID 2283472)
Method in brief: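 HepaRG, single lot; 48 h post-plating -> serum-free induction medium; cpd 8-pt, 100 uM top, half-log, 0.5% DMSO, duplicate, 48 h. RNA -> qRT-PCR AFP, norm ACTB/GAPDH/POLR2A. Bidirectional fit vs DMSO.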

BCL2L11 (gene 10018) = assay: LTEA_HepaRG_BCL2L11: Life Technologies and Expression Analysis (LTEA) Assay for Bcl-2 (BCL2L11) gene using HepaRG (AID 2283473)
Method in brief: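 BCL2L11 transcript levels are measured by Fluidigm qRT-PCR, normalized to three housekeeping genes. HepaRG cultures were plated 48 h, then treated 48 h with test chemical (top 100 uM, half-log, 0.5% DMSO vehicle); curves were fitted bidirectionally against DMSO.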

[5] = read-out: Apolipoprotein A-V (APOA5) gene, APOA5 (gene 116519); assay: LTEA_HepaRG_APOA5: Life Technologies and Expression Analysis (LTEA) Assay for Apolipoprotein A-V (APOA5) gene using HepaRG (AID 2283474)
Method in brief: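 APOA5 transcript levels were quantified by qRT-PCR, normalized to three housekeeping genes, after 48 h chemical treatment of HepaRG cells (8 points, 100 uM maximum, half-log steps, 0.5% DMSO). Curves fitted in both directions against vehicle.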

[6] = read-out: Apoptosis regulator Bcl-2 (Homo sapiens) (UniProt P10415); assay: LTEA_HepaRG_BCL2: Life Technologies and Expression Analysis (LTEA) Assay for Bcl-2 gene using HepaRG (AID 2283475)
Method in brief: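 HepaRG, plated 48 h then switched to serum-free induction medium; dosed 48 h, 8 conc. (max 100 uM, half-log steps), duplicate, 0.5% DMSO. Lysis in RLT, RNA isolated, TaqMan qRT-PCR for BCL2; ACTB/GAPDH/POLR2A normalisation; bidirectional fit vs DMSO.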

[7] = read-out: Bcl-2 (BID) gene, BID (gene 637); assay: LTEA_HepaRG_BID: Life Technologies and Expression Analysis (LTEA) Assay for Bcl-2 (BID) gene using HepaRG (AID 2283476)
Method in brief: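 Transcript levels of BID, measured by qRT-PCR and normalized to three housekeeping genes, were fitted bidirectionally against DMSO controls. Cells were HepaRG, dosed 48 h at up to 100 uM.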

[8] = read-out: Cytochrome P450 (CYP1A2), CYP1A2 (gene 1544); assay: LTEA_HepaRG_CYP1A2: Life Technologies and Expression Analysis (LTEA) Assay for Cytochrome P450 (CYP1A2) using HepaRG (AID 2283479)
Method in brief: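 CYP1A2 transcript measured by TaqMan qRT-PCR against three housekeeping genes after 48-hour chemical exposure of HepaRG cells. Eight-point half-log series topping at 100 uM in 0.5% DMSO, duplicates; gain or loss fitted relative to vehicle.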

[9] = read-out: cysteine-aspartic acid protease (CASP8), CASP8 (gene 841); assay: LTEA_HepaRG_CASP8: Life Technologies and Expression Analysis (LTEA) Assay for cysteine-aspartic acid protease (CASP8) using HepaRG (AID 2283480)
Method in brief: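 Differentiated human HepaRG cells, plated 48 h then switched to serum-free induction medium, were exposed in duplicate for 48 h to 8 half-log concentrations up to 100 uM in 0.5% DMSO. CASP8 mRNA was quantified by qRT-PCR, normalized to ACTB/GAPDH/POLR2A.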

Measured: AC50

Chain of Apoptosis regulator Bcl-2 (Homo sapiens) (P10415 whole entry, looked up): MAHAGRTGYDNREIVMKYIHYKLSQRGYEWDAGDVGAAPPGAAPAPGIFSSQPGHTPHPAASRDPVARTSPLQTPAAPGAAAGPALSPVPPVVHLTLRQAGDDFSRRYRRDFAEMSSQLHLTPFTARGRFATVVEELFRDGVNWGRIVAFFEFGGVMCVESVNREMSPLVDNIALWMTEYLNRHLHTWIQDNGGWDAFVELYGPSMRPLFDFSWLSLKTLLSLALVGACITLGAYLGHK

Oc1cccc2cccnc12
active: [8] 7.72 µM
inactive: all other assays above

ClCC(Cl)CCl
active: [3] 9.92 µM | [5] 77.6 µM | [7] 84.3 µM
inactive: all other assays above

C=CC(=O)OCCCCCC(C)C
active: [5] 0.483 µM | [8] 50 µM
inactive: all other assays above

CC(C)(C)CC(C)(C)c1ccc(O)cc1
active: [5] 50 µM | [7] 82.8 µM
inactive: all other assays above

CC(C)(c1ccccc1)c1ccc(O)c(C(C)(C)c2ccccc2)c1
active: [4] 68.7 µM | [5] 50 µM | [6] 81.6 µM
inactive: all other assays above

O=C(O)C(Cl)(Cl)Cl
inactive: all assays above

ClC1(Cl)C2(Cl)C3(Cl)C4(Cl)C(Cl)(Cl)C5(Cl)C3(Cl)C1(Cl)C5(Cl)C24Cl (stereo not drawn)
active: [8] 15.8 µM
inactive: all other assays above

C=C(C)C(=O)[O][Sn]([CH2]CCC)([CH2]CCC)[CH2]CCC
active: [1] 1.58 µM | [3] 92.1 µM | [4] 2.17 µM | BCL2L11 (gene 10018) 88.3 µM | [5] 2.92 µM | [6] 2.07 µM | [7] 1.58 µM | [8] 0.471 µM
inactive: [2] | [9]

O=c1[nH]c(=O)[nH]c(=O)[nH]1
inactive: all assays above

CCN1CCC2(CC1)COc1cc3c(cc12)N(C(=O)c1ccc(-c2ccc(-c4nnc(C)o4)cc2C)cc1)CC3
active: [5] 24.6 µM | [9] 21.8 µM
inactive: all other assays above

O=C(Nc1ccc2[nH]ccc2c1)c1cc2cc(F)ccc2n1Cc1cccc(F)c1
active: [1] 14.4 µM | [3] 19.2 µM | [4] 25.2 µM | BCL2L11 (gene 10018) 12.4 µM | [5] 56.2 µM | [6] 22.7 µM | [8] 12.5 µM
inactive: [2] | [7] | [9]

C[C@@H]1C[C@@H]([C@H](O)CC2CC(=O)NC(=O)C2)C(=O)[C@@H](C)C1
active: [1] 73.8 µM | [3] 9.92 µM | [4] 15.5 µM | [5] 26 µM | [7] 50 µM | [9] 79.9 µM
inactive: BCL2L11 (gene 10018) | [6]

CCC(=O)C(CC(C)N(C)C)(c1ccccc1)c1ccccc1 (stereo not drawn)
active: [4] 36.2 µM | [8] 36.2 µM
inactive: all other assays above

CN(C)N=O
inactive: all assays above

CCOP(=S)(OCC)Oc1nc(Cl)c(Cl)cc1Cl
active: [8] 50 µM
inactive: all other assays above

CC12CC1(C)C(=O)N(c1cc(Cl)cc(Cl)c1)C2=O (stereo not drawn)
active: [4] 25.8 µM | [8] 3.26 µM
inactive: all other assays above

— PubChem BioAssay (EPA / NIEHS)
